Experimental data reported in PubChem BioAssay.
Values joined by “and” are separate entries in the source; they are usually repeats but may differ in a detail not shown here. Equal entries are not always repeated. A structure can be active in one record and inactive in another. Active and inactive are the calls of the source.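 The calls were made as follows, unless noted: active = normalized viability below 100% at a tested concentration; inactive = the rest.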

Key:
[1] = Wnt pathway potentiators raising nuclear beta-catenin – imaging, WNT3A-conditioned medium, mouse C2C12, NPC library, primary screen (AID 1117326; in the data active = nuclear beta-catenin stimulation mostly above about 4.2%, no sharp cut-off; inactive = mostly below about 10%); settings: stronger effect = higher value
[2] = stimulators of insulin release from INS-1E, primary screen, cell-based, 5 mM glucose, NPC library (AID 1117329;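 active = compound raises insulin release from rat beta cells at 5 mM glucose, no numeric limit stated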); settings: rat INS-1E insulin secretion, at 10 µM, stronger effect = higher value
[3] = growth inhibition of GSK3B-pretreated HCT116 cells – cell-based, CellTiter-Glo, 0.2 to 20 µM (AID 1117336;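 active = compounds lowering colon cancer cell viability after pretreatment blocking the GSK3B kinase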); settings: HCT116 viability after GSK3B inhibitor, at 20 µM, stronger effect = higher value
[4] = inhibition of endothelial tube formation, primary screen, imaging, VEGF stimulated, CD31 staining, tube area, NPC library (AID 1117340;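 active = compound that reduces growth-factor-driven endothelial tube area in a mixed cell culture, no cutoff stated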); settings: VEGF-stimulated ADSC/ECFC co-culture, at 10 µM, stronger effect = higher value
[5] = GLP1 release stimulators, primary, NCI-H716, NPC library (AID 1117341;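 active = compound raises GLP1 secretion from the human gut endocrine cells, with no numeric limit stated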); settings: NCI-H716 cells, at 10 µM, stronger effect = higher value
[6] = HCT116 colon cancer cell growth inhibition, primary screen, CellTiter-Glo luminescence, NPC library (AID 1117342;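 active = compounds that lower survival of HCT116 colon cancer cells in the luminescence readout, no numeric limit stated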); settings: at 20 µM (top of the series)
[7] = reduced SW480 viability measured with CellTiter-Glo, NPC library, primary (AID 1117343;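 active = compounds that lower viability of the colon cancer cells in the luminescence readout, with no numeric limit stated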); settings: CellTiter-Glo luminescence; at 20 µM (top of the series)
[8] = NPC library primary testing for decreased DLD-1 cell viability via CellTiter-Glo (AID 1117346;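 active = compounds that lower survival of DLD-1 colon cancer cells in the luminescence readout, no cutoff given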); settings: DLD-1 viability, CellTiter-Glo luminescence; at 20 µM (top of the series)
[9] = biological target: 6-phosphogluconate dehydrogenase, decarboxylating (Homo sapiens) (UniProt P52209); experiment: inhibition of human phosphogluconate dehydrogenase – biochemical, recombinant enzyme, NADPH absorbance, primary screen (AID 1159550;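 active = at least 20% inhibition of 6-phosphogluconate dehydrogenase activity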); settings: recombinant 6PGD, NADPH absorbance 341 nm; at 10 µM; stronger effect = higher value
[10] = modulation of C. elegans fzo-1 (AID 1259413; call rule not given here;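 also: fzo-1 mutant C. elegans worms in liquid wells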); settings: C. elegans fzo-1 modulator screen, mean read-out; stronger effect = higher value
[11] = EMT-state selective cytotoxicity in co-culture – imaging, PC-3E GFP, TEM4-18 mCherry, primary screen (AID 1345086;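 active = compounds killing one labelled cell type while sparing the other, by normalised counts and ratio limits, not self-fluorescent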;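 as to all read-outs here: cells exposed to compound for 72 h before imaging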;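 as to red/green cell ratio (normalised): normalised mesenchymal count divided by normalised epithelial count so high means epithelial killing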); settings: PC-3E GFP / TEM4-18 mCherry co-culture, imaging cell counts, at 1 µM; for red/green cell ratio (normalised): actives lie on both sides, counts scaled to control wells, 1 = unselective
[12] = MELAS cybrid and Rieske KO viability enhancers – cell-based, MELAS cybrids, Rieske KO mouse fibroblasts, CellTiter-Glo, primary screen (AID 1508586;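 active = mean z-score across replicates of 1.96 or higher in either the MELAS or the Rieske mutant cell line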;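 also: z relative to plate mean and SD of compound and empty wells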); settings: low glucose
[13] = biological target: NAD(+) hydrolase SARM1 (Homo sapiens) (UniProt Q6SZW1); experiment: blocking NAD cleavage by SARM1 SAM-TIR – cell lysate, NAD-Glo luminescence (AID 1508614;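 active = compound whose remaining NAD level is above about 45 nM, limit read from the data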;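 also: higher remaining NAD means stronger inhibition of SARM1 NADase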); settings: SAM-TIR HEK293T lysate NADase, at 1 µM, stronger effect = higher value
[14] = biological target: Mitogen-activated protein kinase 7 (Homo sapiens) (UniProt Q13164); experiment: Gal4-ERK5 driven luciferase induction – cell-based, HTS, primary screen (AID 1508626;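 active = luciferase signal above three times the same-plate solvent-only control wells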;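 also: luciferase driven by Gal4-ERK5 fusion binding five Gal4 sites before minimal TATA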); settings: HeLa Gal4-ERK5 transactivation, 18 h, at 5 µM, stronger effect = higher value
[15] = system: F380Y; experiment: BK channel mutant inhibitors and activators – cell-based, U2OS BacMam, thallium flux, beta subunits, selectivity assay, profiling panel (AID 1259406;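 active = thallium flux through the channel raised or lowered by more than 3 SD from vehicle-only wells, actives on both sides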;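 also: initial slope of Thallos dye fluorescence rise after thallium is added; log ratio against the mean of 0.3% DMSO vehicle wells on the same plate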); settings: U2OS BacMam BK variants, at 30 µM
[16] = system: F380Y/beta1; experiment: as above; settings: U2OS BacMam BK variants, at 30 µM
[17] = system: F380Y/beta2Delta; experiment: as above; settings: U2OS BacMam BK variants, at 30 µM
[18] = drug combination growth inhibition, ovarian cancer – cell-based, oncology-focused library, rucaparib conditional, profiling panel (AID 1508598); settings: patient-derived ovarian cancer cells, CellTiter-Glo viability, 144 h, stronger effect = lower value
[19] = growth inhibition, single agents and combos, ICB984, cell-based, cisplatin or BGB combos, synergistic combos for chromothripsis tumors (AID 1671451; call rule not given here;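 also: cells exposed for 96 hours before readout; 0% = vehicle DMSO and 100% = killing by high DMSO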); settings: ICB984 medulloblastoma cells, drug combinations, stronger effect = higher value
[20] = measured here: epithelial PC-3E GFP cell survival
[21] = measured here: mesenchymal TEM4-18 mCherry cell survival

Chain of 6-phosphogluconate dehydrogenase, decarboxylating (Homo sapiens) (P52209 whole entry, looked up): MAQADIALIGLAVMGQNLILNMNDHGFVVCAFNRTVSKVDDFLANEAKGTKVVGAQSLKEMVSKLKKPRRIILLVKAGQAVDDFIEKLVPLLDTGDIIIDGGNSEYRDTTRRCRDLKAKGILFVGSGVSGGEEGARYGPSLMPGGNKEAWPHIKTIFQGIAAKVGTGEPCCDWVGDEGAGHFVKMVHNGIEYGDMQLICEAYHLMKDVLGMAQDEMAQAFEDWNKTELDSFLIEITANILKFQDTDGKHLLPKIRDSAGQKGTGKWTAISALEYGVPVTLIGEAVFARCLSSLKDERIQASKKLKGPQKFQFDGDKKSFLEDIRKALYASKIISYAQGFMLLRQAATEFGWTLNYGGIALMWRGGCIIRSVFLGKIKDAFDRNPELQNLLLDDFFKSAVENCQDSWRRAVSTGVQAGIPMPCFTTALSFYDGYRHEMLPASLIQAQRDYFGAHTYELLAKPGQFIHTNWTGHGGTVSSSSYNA
Chain of Mitogen-activated protein kinase 7 (Homo sapiens) (Q13164 whole entry, looked up, the tested form may be a part): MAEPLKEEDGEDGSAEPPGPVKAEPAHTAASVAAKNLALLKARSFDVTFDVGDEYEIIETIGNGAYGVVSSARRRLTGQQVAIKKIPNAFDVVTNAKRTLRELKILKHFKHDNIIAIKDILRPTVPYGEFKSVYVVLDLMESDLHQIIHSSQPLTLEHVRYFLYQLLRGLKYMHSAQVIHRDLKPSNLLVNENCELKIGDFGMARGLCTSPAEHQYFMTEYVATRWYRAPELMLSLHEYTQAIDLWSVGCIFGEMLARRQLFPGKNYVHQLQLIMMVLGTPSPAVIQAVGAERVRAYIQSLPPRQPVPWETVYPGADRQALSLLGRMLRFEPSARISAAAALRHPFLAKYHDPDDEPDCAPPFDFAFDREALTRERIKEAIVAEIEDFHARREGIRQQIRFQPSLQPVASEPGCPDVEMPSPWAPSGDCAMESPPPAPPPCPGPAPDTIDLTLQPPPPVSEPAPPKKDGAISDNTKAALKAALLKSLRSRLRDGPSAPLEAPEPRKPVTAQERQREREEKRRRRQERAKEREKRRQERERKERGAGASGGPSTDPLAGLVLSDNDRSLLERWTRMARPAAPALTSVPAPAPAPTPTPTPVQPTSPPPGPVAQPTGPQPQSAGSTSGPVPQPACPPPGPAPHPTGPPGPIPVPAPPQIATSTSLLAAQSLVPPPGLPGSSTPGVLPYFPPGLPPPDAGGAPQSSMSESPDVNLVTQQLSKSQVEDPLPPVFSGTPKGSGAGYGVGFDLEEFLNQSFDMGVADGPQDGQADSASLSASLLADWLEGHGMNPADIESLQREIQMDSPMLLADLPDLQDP
Chain of NAD(+) hydrolase SARM1 (Homo sapiens) (Q6SZW1 whole entry, looked up, the tested form may be a part): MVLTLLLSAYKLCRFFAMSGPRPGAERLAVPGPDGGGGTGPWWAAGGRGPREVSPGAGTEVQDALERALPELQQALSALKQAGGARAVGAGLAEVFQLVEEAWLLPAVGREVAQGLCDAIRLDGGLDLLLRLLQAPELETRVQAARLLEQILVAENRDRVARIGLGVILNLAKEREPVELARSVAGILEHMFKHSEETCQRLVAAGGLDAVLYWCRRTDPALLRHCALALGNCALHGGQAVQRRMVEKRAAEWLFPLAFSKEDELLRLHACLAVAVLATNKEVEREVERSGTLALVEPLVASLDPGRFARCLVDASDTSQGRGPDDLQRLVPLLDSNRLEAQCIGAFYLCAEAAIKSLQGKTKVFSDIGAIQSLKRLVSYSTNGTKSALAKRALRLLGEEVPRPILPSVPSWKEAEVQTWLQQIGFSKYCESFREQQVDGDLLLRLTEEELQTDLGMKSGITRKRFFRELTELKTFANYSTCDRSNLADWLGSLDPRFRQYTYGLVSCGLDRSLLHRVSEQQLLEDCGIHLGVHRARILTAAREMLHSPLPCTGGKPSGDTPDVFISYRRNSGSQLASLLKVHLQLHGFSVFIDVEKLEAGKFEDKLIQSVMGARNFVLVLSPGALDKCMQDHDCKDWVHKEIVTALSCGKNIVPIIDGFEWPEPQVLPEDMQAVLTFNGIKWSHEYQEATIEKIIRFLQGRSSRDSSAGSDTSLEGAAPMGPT

NNCCc1ccccc1
0.91: normalised cell number [11, 21]
0.7%: nuclear beta-catenin stimulation ([1]; stimulation, at 2 µM)
1.03: normalised cell number [11, 20]
inactive: nuclear beta-catenin stimulation ([1]; at 10 µM) 1.9% | insulin secretion stimulation [2] -0.6% | viability decrease [3] -32% | tube area decrease [4] 7.4% | GLP1 secretion stimulation [5] -0.4% | inhibition of viability [6] 5.1% | viability decrease (inhibition) [7] -14.5% | viability decrease (inhibition) [8] 7.4% | inhibition [9] 8.47% | mean signal [10] 213 | red/green cell ratio (normalised) [11] 0.88 | z-score ([12]; MELAS cybrid survival, CellTiter-Glo 48 h, stronger effect = higher value) -0.122 | remaining NAD [13] 10 nM | luciferase signal [14] 44 AU | log fold change Tl+ flux [15] 0.0104 | log fold change Tl+ flux [16] -0.0168 | log fold change Tl+ flux [17] -0.0213
-0.108: z-score ([12]; Rieske KO mouse fibroblast survival, CellTiter-Glo 72 h)

O=C1c2c(O)ccc(O)c2C(=O)c2c(NCCNCCO)ccc(NCCNCCO)c21
active: nuclear beta-catenin stimulation ([1]; at 10 µM) 79.6% | viability decrease [3] 102% | tube area decrease [4] 109% | inhibition of viability [6] 101% | viability decrease (inhibition) [7] 102% | viability decrease (inhibition) [8] 96.1% | viability ([18]; at 0.000305 µM, OCI-P5x cells, with rucaparib 20 µM, 100% = cells with rucaparib alone) 85.2% and 88.1% | viability ([18]; at 0.00122 µM, OCI-P5x cells, with rucaparib 20 µM, 100% = cells with rucaparib alone) 98.9% and 93.9% | viability ([18]; at 0.00488 µM, OCI-P5x cells, with rucaparib 20 µM, 100% = cells with rucaparib alone) 97.7% and 84.3% | viability ([18]; at 0.0195 µM, OCI-C5x cells, with rucaparib 10 µM, 100% = cells with rucaparib alone) 83.6% and 77% | viability ([18]; at 0.0195 µM, OCI-C5x cells, without rucaparib) 87.9% and 74.9% | viability ([18]; at 0.0195 µM, OCI-P5x cells, with rucaparib 20 µM, 100% = cells with rucaparib alone) 86.2% and 68.2% | viability ([18]; at 0.0195 µM, OCI-P5x cells, without rucaparib) 74.8% and 44.3% | viability ([18]; at 0.0781 µM, OCI-C5x cells, with rucaparib 10 µM, 100% = cells with rucaparib alone) 89.4% and 82.8% | viability ([18]; at 0.0781 µM, OCI-C5x cells, without rucaparib) 78.8% and 86.1% | viability ([18]; at 0.0781 µM, OCI-P5x cells, with rucaparib 20 µM, 100% = cells with rucaparib alone) 52.6% and 49.6% | viability ([18]; at 0.0781 µM, OCI-P5x cells, without rucaparib) 27.2% and 21.5% | viability ([18]; at 0.313 µM, OCI-C5x cells, with rucaparib 10 µM, 100% = cells with rucaparib alone) 76.1% and 60.1% | viability ([18]; at 0.313 µM, OCI-C5x cells, without rucaparib) 57% and 56.6% | viability ([18]; at 0.313 µM, OCI-P5x cells, with rucaparib 20 µM, 100% = cells with rucaparib alone) 25.3% and 26% | viability ([18]; at 0.313 µM, OCI-P5x cells, without rucaparib) 12.4% and 12.3% | viability ([18]; at 1.25 µM, OCI-C5x cells, with rucaparib 10 µM, 100% = cells with rucaparib alone) 13.3% and 11.4% | viability ([18]; at 1.25 µM, OCI-C5x cells, without rucaparib) 15% and 15.4% | viability ([18]; at 1.25 µM, OCI-P5x cells, with rucaparib 20 µM, 100% = cells with rucaparib alone) 7.5% and 9.35% | viability ([18]; at 1.25 µM, OCI-P5x cells, without rucaparib) 6.58% and 5.99% | viability ([18]; at 5 µM, OCI-C5x cells, with rucaparib 10 µM, 100% = cells with rucaparib alone) 3.19% and 2.94% | viability ([18]; at 5 µM, OCI-C5x cells, without rucaparib) 2.31% and 2.92% | viability ([18]; at 5 µM, OCI-P5x cells, with rucaparib 20 µM, 100% = cells with rucaparib alone) 6.35% and 8.96% | viability ([18]; at 5 µM, OCI-P5x cells, without rucaparib) 6.78% and 6.39%
inactive: insulin secretion stimulation [2] 3.9% | GLP1 secretion stimulation [5] -17.3% | inhibition [9] 13% | mean signal [10] 214 | red/green cell ratio (normalised) [11] 0.57 | viability ([18]; at 0.000305 µM, OCI-C5x cells, with rucaparib 10 µM, 100% = cells with rucaparib alone) 111% and 109% | viability ([18]; at 0.000305 µM, OCI-C5x cells, without rucaparib) 114% and 118% | viability ([18]; at 0.00122 µM, OCI-C5x cells, with rucaparib 10 µM, 100% = cells with rucaparib alone) 114% and 109% | viability ([18]; at 0.00122 µM, OCI-C5x cells, without rucaparib) 117% and 115% | viability ([18]; at 0.00488 µM, OCI-C5x cells, without rucaparib) 113% and 104% | remaining NAD [13] 10 nM | luciferase signal [14] 20 AU | inhibition ([19]; at 0.5 µM) -30% | log fold change Tl+ flux [15] -0.0248 | log fold change Tl+ flux [16] -0.0573 | log fold change Tl+ flux [17] 0.00615
14.7%: inhibition ([19]; BGB IC40 combo, at 0.005 µM)
109% (inactive) and 96.8% (active): viability ([18]; at 0.00122 µM, OCI-P5x cells, without rucaparib)
107% (inactive) and 84.4% (active): viability ([18]; at 0.00488 µM, OCI-P5x cells, without rucaparib)
17.1%: inhibition ([19]; BGB IC20 combo, at 0.005 µM)
14.4%: nuclear beta-catenin stimulation ([1]; stimulation, at 2 µM)
104% (inactive) and 93.6% (active): viability ([18]; at 0.00488 µM, OCI-C5x cells, with rucaparib 10 µM, 100% = cells with rucaparib alone)
0.12: normalised cell number [11, 21]
100% (inactive) and 94.2% (active): viability ([18]; at 0.000305 µM, OCI-P5x cells, without rucaparib)
-32.5%: inhibition ([19]; cisplatin combo, at 5 µM)
-34.5%: inhibition ([19]; measured here: 5 uM single agent, at 5 µM)
101%: inhibition ([19]; BGB IC40 combo, at 0.05 µM) | inhibition ([19]; cisplatin combo, at 0.05 µM)
0.2: normalised cell number [11, 20]
-40.5%: inhibition ([19]; cisplatin combo, at 0.5 µM)
